Screening data from PubChem.
Shown are actives, neighbours in structure and some others; about 3.9% of the full set was active somewhere.
NTMT1 inh = Primary qHTS for Inhibitors of N-terminal methyltransferase 1 (NTMT1): MTaseGlo Assay; N-terminal Xaa-Pro-Lys N-methyltransferase 1 (Homo sapiens), Q9BV86; NTMT1 MTase-Glo SAH luminescence, purified enzyme; Potency, µM (highest dose often 114 µM), without a hit: at the highest dose activity change, negative = inhibition, hits mostly inhibitors; hit rate 2.5% among 59,000;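 further: potency means the concentration at half of the fitted maximal effect; plate controls were DMSO vehicle for no effect and no enzyme for full effect; nearly all actives have a fitted effect of over 65% in size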
DRV1 agonist = qHTS for Agonists of Human Resolvin D1 Receptor DRV1; activation, % at 76.9 µM; Probable G-protein coupled receptor 32 (Homo sapiens), O75388; hit rate 2.5% among 48,000; AID 1346428, 2018; CHO-K1 GPR32 beta-arrestin PathHunter luminescence, 90 min; zero percent set by DMSO-only wells;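 active means activation of at least 60% and not above a set upper limit, about 1 call in 100 departs from these limits; inconclusive means activation of 40% to 60%, or above that upper limit; inactive means activation under 40%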; further: 0% is about no effect
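CHO-K1 cells stably expressing ProLink-tagged GPR32 and Enzyme Activator-tagged beta-arrestin were seeded at 2,500 cells/well overnight, exposed to compounds for 90 min at 37 °C, then read by beta-Gal complementation chemiluminescence after 1 h detection reagent.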
FH mod = Identification of activators of human fumarate hydratase by quantitative high-throughput screening | hit rate 0.22% among 54,000 | FH coupled MDH/diaphorase resazurin fluorescence, 15 min | AID 1347055, 2019 | Fumarate hydratase, mitochondrial (Homo sapiens), P07954 | Potency, µM (series often up to 79.9 µM), for inactives: top-dose activity change, negative = inhibition, usual class: inhibitors; further: potency means the concentration at half of the fitted maximal effect; on the % scale 0 is the no-effect control and ±100 the full control effect; the screen sought activators but most active calls are inhibition curves; nearly all actives have a fitted effect of over 45% in size
Target sequence (P07954 whole entry, looked up): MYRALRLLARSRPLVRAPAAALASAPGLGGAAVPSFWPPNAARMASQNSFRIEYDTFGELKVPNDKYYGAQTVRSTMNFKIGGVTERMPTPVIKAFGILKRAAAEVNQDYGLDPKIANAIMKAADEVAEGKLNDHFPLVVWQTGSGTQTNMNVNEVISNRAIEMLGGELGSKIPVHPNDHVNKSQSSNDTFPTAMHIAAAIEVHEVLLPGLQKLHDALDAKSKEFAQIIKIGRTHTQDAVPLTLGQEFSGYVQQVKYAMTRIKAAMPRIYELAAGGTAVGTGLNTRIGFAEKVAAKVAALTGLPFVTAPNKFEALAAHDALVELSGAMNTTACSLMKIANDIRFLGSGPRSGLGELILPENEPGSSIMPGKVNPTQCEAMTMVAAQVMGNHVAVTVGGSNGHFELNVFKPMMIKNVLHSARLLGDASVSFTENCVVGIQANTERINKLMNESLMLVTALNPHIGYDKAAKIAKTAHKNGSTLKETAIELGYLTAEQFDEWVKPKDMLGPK
OvCa metastasis = Primary qHTS assay for Inhibitors of ovarian cancer metastasis using an organotypic tumor microenvironment (TME) model; SKOV3ip1-GFP adhesion/invasion on 3D omental model, fluorescence; hit rate 0.1% among 46,000; AID 1963576, 2024; Potency, µM (highest dose often 45.8 µM), for inactives: at the top dose activity change, negative = inhibition, usual class: inhibitors;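 further: potency means the concentration at half of the fitted maximal effect; plate controls were DMSO wells for no effect and tomatine positive control wells for full effect; nearly all actives have a fitted effect of over 65% in size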
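A 3D layer of primary human omental fibroblasts, mesothelial cells, fibronectin and collagen I, grown 48 hr, received SKOV3ip1-GFP cells in serum-free medium plus compounds at 0.36-46 umol/L. After 2 hr RT and 16 hr 37 C, fixed adherent GFP cells were counted; normalized to DMSO and tomatine.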
* = called active by the depositor; i = inactive; ? = inconclusive; / = no result given; ! = a repeat was not active; [ ] = remark or other dose. Unless noted, the call rests on the fitted dose curve; in most records, active means well fitted curve in the direction sought with a large enough effect; inconclusive means small, poorly fitted or top-dose-only effect, or another doubt; inactive means no such curve, though single readings can be large; an effect the other way counts as inactive or inconclusive.

SMILES	NTMT1 inh	DRV1 agonist	FH mod	OvCa metastasis
COc1ccc(S(=O)(=O)NCCc2csc(-c3ccc(F)cc3)n2)cc1	0%	60*	-29%	-1%
COc1cc(Oc2ccnc3cc(OC)c(OC)cc23)ccc1NC(=O)NC(C)c1nccs1 (configuration not stated)	79µM*!	/	1%	-7%
O=C(Nc1cccc(Cl)c1)C(Cc1ccccc1)n1cccc1 (configuration not stated)	7%	9	?	-5%
Cc1cc(N2CCN(C)CC2)nc2ccc(NC(=O)Nc3ccccc3)cc12	-12%	?	2%	-21%
CCC/C=C/c1cc2c(C=O)c(O)c(CC=C(C)C)cc2o1	-8%[57.5 µM]	/	-5%	/
CC(C)c1cc(C(=O)N2CC[C@H](NC(=O)C3CC3)C2)n[nH]1	-15%[57.5 µM]	/	-1%	/
N[C@H](Cc1ccccc1)C(=O)Nc1ccc(Cl)cc1C(=O)c1ccc[nH]1	28µM*	/	/	/
O=C1C(SCCO)=C(SCCO)C(=O)c2ccccc21	/	-22	7.9µM*	/
CC1=C(C(=O)Nc2ccc(Cl)cc2)C(c2ccccc2Br)N=C(Nc2nc3ccccc3o2)N1 (configuration not stated)	16%	/	/	/
Nc1c(C(=O)NCc2ccc3c(c2)OCO3)nnn1CC(=O)Nc1ccc(Br)cc1	20%	61*	-3%	1%
CCc1ccc(NC(=O)CN2C(=O)CCSc3ccccc32)cc1	6%	63*	2%	9%
CN(C)c1ccc(CNC(=O)Cn2c(=O)oc3cc(S(=O)(=O)N4CCCCCC4)ccc32)cc1	5%	113*	-6%	-1%
COc1ccc(O)cc1	14%[57.5 µM]	8	-13%[53.3 µM]	/
C#C[C@]1(O)CC[C@H]2[C@@H]3[C@H](C)CC4=C(CCC(=O)C4)[C@H]3CC[C@@]21C	25µM*!	99*	-1%[53.3 µM]	/
C[C@H]1[C@H](C)CC[C@]2(C(=O)O)CC[C@]3(C)C(=CCC4[C@@]5(C)C[C@@H](O)[C@H](O)C(C)(C)C5CC[C@]43C)[C@H]12 (some centres not stated)	11%[29.8 µM]	/	-7%[53.3 µM]	/
CCOC(=O)c1[nH]c2c(c1C)CCC(c1ccco1)C2 (configuration not stated)	-1%	/	/	/
CCOC(=O)c1c(-c2ccccc2)no[n+]1[O-]	-5%	/	/	/
Cc1cccc(NC(=O)CCNS(=O)(=O)c2ccc3c(c2)CCN3C(=O)C2CC2)c1	-9%	5	-8%	i
O=C(CS(=O)(=O)c1cccc2nsnc12)N1CCN(c2ccccc2F)CC1	2%	-15	-30%	10%
CCc1ccccc1Nc1cc(C(=O)NCCCN(C)C2CCCCC2)c2ccccc2n1	?	79*	-1%	-13%
Cc1cc(C)cc(NC(=O)Cn2nnc(C(=O)Nc3cc(C)cc(C)c3)c2N)c1	5%	84*	-17%	?
O=C(Nc1ccc(N2CCOCC2)c(C(=O)O)c1)c1ccc(Br)cc1	89µM*	-8	-12%	-14%
C[n+]1cc2c3c(ccc2c2ccc4cc5c(cc4c21)OCO5)OCO3	?	?	16µM*!	/
Cc1ccc(NS(=O)(=O)c2ccc3nc(-c4ccccc4)[nH]c3c2)c(Br)c1	13%	?	-3%	3%
CCc1cccc(C)c1Nc1c(-c2cccc(O)c2)nc2sccn12	?	-22	?	i
SMILES	NTMT1 inh	DRV1 agonist	FH mod	OvCa metastasis
CC(C)(C)C1CCc2c(sc(NC(=O)CCC(=O)O)c2C(=O)Nc2ccccc2C(F)(F)F)C1 (configuration not stated)	45µM*	43	?	i
CC(C)N(CCC(=O)c1ccc2ccccc2c1)Cc1ccccc1	50µM*	-9	?	/
CC(=O)OC1CC(C(C)(C)O)OC2CCC3(C)OC4=C(C(=O)C=C5C(C)C(OC(C)=O)C6(C)C(C)OC546)C(O)C3C12C (configuration not stated)	16%[12.6 µM]	/	5%[20.6 µM]	/
COc1cc(CNc2ccc3[nH]c(=O)[nH]c3c2)cc(Cl)c1OCc1ccc(F)cc1	3%	-2	35µM*	-13%
O=C(c1cc2ccc3cccnc3c2[nH]1)N1CCCCC1	40µM*	-16	5%	2%
COc1ccccc1NC(=O)c1ccc2c(Cl)c3c(nc2c1)CCCC3	0%	24	-18%	6%
CN1CCc2c(sc3c2C(=O)NC(c2ccc(OC(=O)c4ccc(C(C)(C)C)cc4)cc2)N3)C1 (configuration not stated)	-6%	65*	?	-18%
O=C(Nc1ccccc1F)c1ccc2c(Cl)c3c(nc2c1)CCC3	25µM*	22	?	-16%
Cc1nc2c(c(C)nn2-c2ccccc2)c(C)c1CCC(=O)NCCc1ccccc1	8%	-7	-3%	0%
Cc1ccc(/C=C/C(=O)Nc2ccc3nc(N4CCC(C)CC4)cc(C)c3c2)cc1	89µM*	-8	-28%	6%
O=C(CSc1ncc(CO)n1Cc1ccccc1)Nc1nc2ccccc2s1	10%	60*	-2%	39%
COc1cccc(CSc2nc3n(n2)C(c2ccc(C(=O)O)cc2)C(C(=O)Nc2ccccc2)=C(C)N3)c1 (configuration not stated)	45µM*	17	-4%	i
CC(CCC1(O)OC2CC3C4CCC5CC(O[C@@H]6O[C@H](CO)[C@@H](O)[C@H](O)[C@H]6O[C@@H]6OC[C@@H](O)[C@H](O)[C@H]6O)C(O)CC5(C)C4CCC3(C)C2C1C)CO[C@@H]1O[C@H](CO)[C@@H](O)[C@H](O)[C@H]1O (some centres not stated)	17%[12.6 µM]	/	-8%[20.6 µM]	/
Cc1ccc(N2CC(c3nc(-c4ccc(Cl)cc4)no3)CC2=O)cc1F (configuration not stated)	2%	6	-5%	-1%
CCC(=O)N1CCOc2c(cc(-c3ccc(OC)c(OC)c3)cc2OC[C@H]2CCCN(C)C2)C1	-4%[57.5 µM]	/	4%	/
CCN(CCCNC(=O)c1cc2c(Cl)nc3ccccc3c2s1)Cc1ccccc1	?	95*	?	i
Cc1ccc(-n2ncc3c(Nc4cccc(C(F)(F)F)c4)ncnc32)cc1C	11%	94*	-1%	-7%
CCOc1ccc(NC(=O)c2sc3ccccc3c2Cl)cc1	/	70*	/	-4%
O=C(Cn1ncc2c(=O)oc3ccccc3c21)NCc1ccccc1Cl	5%	4	3%	-4%
Nc1nc(N)c2nc(-c3cccc(Cl)c3)c(N)nc2n1	-18%	/	/	/
COc1ccc(Br)cc1S(=O)(=O)N1CCN(S(=O)(=O)c2ccc3c(c2)OCCO3)CC1	12%	/	/	/
CCOC(=O)c1ccc(NC(=O)Cn2nc(SC)c(S(=O)(=O)c3ccc(Cl)cc3)c2N)cc1	0%	69*	?	-54%
N#Cc1ccc(N(Cc2ccc(Br)cc2)n2cnnc2)cc1	-2%	/	/	/
CCCCNC(=O)c1nn(C)c2c1CSc1ccccc1-2	79µM*	-16	-9%	-5%
